From PMC4552634, “A New Set of Chemical Starting Points with Plasmodium falciparum Transmission-Blocking Potential for Antimalarial Drug Discovery” (PLoS ONE, 2015)
Read-outs that look alike come from different tables or passages of the source. Screen size: about 13,000 compounds; about 3,200 (25%) showed an effect of 50% or more. Some of the results follow.

Test system: P. falciparum stage V gametocytes
Set-up: BacTiter-Glo ATP luminescence viability of purified stage V gametocytes in 384-well plates, per cent inhibition versus DMSO
Details: 48 h, 5 µM, inhibitor

| SMILES | % Inhibition [%] | % Inhibition (% Inhibition) [%] |
| --- | --- | --- |
| O=C1CC(C(=O)O)CC(=O)N1 [TCMDC-125482] | 13.38 |  |
| O=C(Nc1ccc(Cl)c(-c2nc3ccccc3[nH]2)c1)c1ccc(-c2ccc(Cl)cc2)o1 [TCMDC-125599] | -11.96 |  |
| CC(C)NCc1cccc(-c2ccc(NS(=O)(=O)c3cccc4cccnc34)cc2)c1 [TCMDC-136480] | 43.51 |  |
| COc1cc2c(cc1OC)C(C(=O)Nc1ccc(C(F)(F)F)cc1)C(c1cccs1)N(C)C2=O (stereo not shown) [TCMDC-123797] | 62.6 |  |
| COc1cc(Cc2cnc(N)nc2N)cc(OCCCCCC(=O)O)c1OC [TCMDC-137677] | -23.13 |  |
| Nc1nc2c(c(=O)[nH]1)CN(S(=O)(=O)c1ccc(C(=O)N[C@@H](CCC(=O)O)C(=O)O)cc1)CC2 [TCMDC-137681] | -6.076 |  |
| O=C(/C=C/c1ccc(Cl)c(Cl)c1)NCCCCCN1CCC(c2c[nH]c3c(-c4ccccc4)cccc23)CC1 [TCMDC-139399] | 108 |  |
| CC(C)C(=O)Nc1c(F)cc(F)cc1CCc1ccc(O)cc1 [TCMDC-137532] | 15.35 |  |
| FC(F)(F)c1ccc2[nH]c(-c3ccc(-c4cccc(CNCC5CCCO5)c4)cc3)nc2c1.O=C(O)C(F)(F)F (stereo not shown) [TCMDC-133095] | -18.46 |  |
| COc1ccc2ncc(F)c(CCN3CC(O)C(CNCc4nc5c(cc4Cl)OCC(=O)N5)C3)c2n1 (stereo not shown) [TCMDC-136031] |  | 24.96 |
| Cc1ccc(CN2CCC(C(=O)Nc3ccc(-c4cc5ccccc5[nH]4)cc3)CC2)o1 [TCMDC-124634] | -0.9664 |  |
| COc1ccc(-c2ccc(NC(=O)c3cccc(C#N)c3)cc2)cc1CN(C)C [TCMDC-133333] | 10.09 |  |
| CCN1CCN(c2cc(C)c3cc(NC(=O)c4ccc(OC)c(OC)c4)ccc3n2)CC1 [TCMDC-123598] | 74.46 |  |
| NC(N)=Nc1ccc(NC(=O)Nc2ccc(N=C(N)N)cc2)cc1 [TCMDC-137208] | -16.48 |  |
| COc1ccc2nccc([C@@H](O)CN3CCC(NC(=O)Cc4cccc5c(Br)cccc45)CC3)c2c1 [TCMDC-141111] | 22.03 |  |
| COc1ccccc1C1CCN(C2CCC(NC(=O)/C=C/c3cccc(C(F)(F)F)c3)CC2)CC1 (stereo not drawn) [TCMDC-133555] | -60.89 |  |
| CCOc1cccc2nc(NCCCNCc3ccc(Cl)c(Cl)c3)cc(NCCCNCc3ccc(Cl)c(Cl)c3)c12 [TCMDC-139413] | 102.1 |  |
| Cn1cncc1C(=O)Nc1cccc(-c2ccc(-c3nc4ccccc4[nH]3)s2)c1 [TCMDC-137055] | 40.39 |  |
| Cc1cccc2nc(-c3ccc(-c4ccc(NC(=O)NC5CC5c5ccccc5)cc4)cc3)[nH]c12 (stereo not shown) [TCMDC-133255] | -29.85 |  |
